Data: PubChem BioAssay (NCI)
Where “and” joins values, the source holds several entries; their conditions need not be identical. Identical values can stand only once. About 83,000 compounds went through this panel and 20% of them were active in at least one assay; those are over-represented in the sample as a whole.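 A percent growth of 40 corresponds to 60% growth inhibition; 0 means no net growth; -100 means all cells died. Active threshold: below 10.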 Values without a mark were called inactive. Calls of active or inactive are those of the source.

Test system: TK-10 renal
Assay: NCI-60 one-dose screen, 48 h (100 = growth as untreated, 0 = no growth, -100 = all killed)
Details: 10 µM unless noted

Row | Compound | growth
1 | COc1ccc(C(=O)c2ccc(OC)c(OC)c2OC)cc1 | 34.4% and 54.2%
2 | O=C1/C(=C/c2ccccc2)CN(C(=O)C(Cl)Cl)C/C1=C\c1ccccc1 | 59.5%
3 | COC1=CC(=O)C(OC)=C(O)C1=O | 105%
4 | COc1cccc(C2C(C#N)=C(N)Oc3cc(OCCCCCC[P+](c4ccccc4)(c4ccccc4)c4ccccc4)ccc32)c1 (centres undefined) | -16.5% (active)
5 | COc1ccc(-c2ccccc2)cc1-c1c(Nc2cc(Cl)cc(Cl)c2O)c(=O)c1=O | 12.8%
6 | Cc1nc(-n2[nH]c(=O)ccc2=O)sc1N=Nc1ccccc1 | 121%
7 | COc1ccc(-c2csc(NC(=O)CN3CCN(CCO)CC3)n2)cc1NS(=O)(=O)c1cccc2c(N(C)C)cccc12 | 109%
8 | COc1ccc(-c2[nH]c3ccccc3c2-c2ccc(OC)cc2)cc1 | 87.4%
9 | CN(C)C(=O)c1cc2cnc(Nc3ccc(-c4csc5c(=S)cc(N6CCOCC6)oc45)cc3)nc2n1C1CCCC1 | 4.82% (active)
10 | O=C(Nc1ccc2ncsc2c1)c1csc(Nc2ccc3[nH]ncc3c2)n1 | 55.2%
11 | Cc1ccc(NC(=O)c2sc3nc(C)c(C(=O)c4ccccc4)cc3c2N)cc1 | 99.5%
12 | COc1cc(CO)cc2cc3ccccc3nc12 | 118%
13 | CC1(Cc2ccccc2)CC2=C(C(=O)O1)C(c1ccccc1)NC(=O)N2 (centres undefined) | 108%
14 | CCCCCCCCCCCCCCCC(=O)O[C@@H]1[C@@H](O)[C@@H](O)C([C@H](NC(=O)[C@@H]2C[C@@H](CCC)CN2C)[C@H](C)Cl)O[C@@H]1SC (some centres undefined) | 115%
15 | O=C1/C(=C/c2cn(-c3ccccc3)nc2-c2ccccc2)SC(=S)N1c1ccc(Cl)cc1 | 91.8%
16 | COc1ccc(C/C(C)=C(/c2ccc(OCCN3CCCCCC3)cc2)c2ccc(OC(=O)c3ccccc3)cc2)cc1 | 97.2%

Test system: ACHN renal
Assay: as above
Details: 10 µM unless noted

Row | Compound | growth
17 | C=C(C)[C@@H]1CC[C@]2(C(=O)O)CC[C@]3(C)[C@H](CC[C@@H]4[C@@]5(C)CCC(N)C(C)(C)[C@@H]5CC[C@]43C)[C@@H]12 (some centres undefined) | 8.7% (active)
18 | N#C/C(=C\c1ccc(Br)cc1)n1nnc2c(F)cccc21 | -50.8% (active)
19 | CC(C)(C)c1cc(NC(=O)Nc2ccc(-c3cn4c(n3)sc3cc(OCCN5CCOCC5)ccc34)cc2)no1 | 12.4% and 26.7%
20 | Cc1ccc(S(=O)(=O)Nc2cc(Sc3ccccc3)c(O)c3ccccc23)cc1 | 91.5%
21 | COC(=O)c1[nH]nc(OC)c1C1(C(C#N)c2nc3ccccc3s2)CCCc2ccccc21 (centres undefined) | 89.1%
22 | COc1ccc(-c2cc(-c3cccc(Cl)c3)c(C#N)c(=O)[nH]2)c(OC)c1 | 97.2%
23 | COc1ccc(/C=N\Nc2nc(SCC(C)C)nc(-c3ccc(OC)cc3)c2C#N)cc1 | -71.7% (active)
24 | NS(=O)(=O)c1ccc(C(=O)N=Nc2c(O)[nH]c3c(F)cccc23)cc1 | 97.3%
25 | C/C=C(\C)C(=O)N[C@H]1CC[C@]2(C)C3CC[C@@]4(C)C(CC[C@@H]4C(C)N(C)C)C3CCC2[C@H]1OC(C)=O (some centres undefined) | -65.1% (active)
26 | CC(=O)N1N=C(c2ccc(Nc3nc(Nc4ccc(F)cc4)nc(Nc4ccc(Cl)cc4)n3)cc2)CC1c1ccc(N(C)C)cc1 (centres undefined) | 61.8%
27 | ON=C1CCCCCCCC1 | 98.6% and 105%
28 | O=C(/C=C/c1ccc([N+](=O)[O-])cc1)c1ccccc1 | 99.6%
29 | O=C(Cc1ccc(F)cc1)c1ccccc1 | 110%
30 | COc1cc(-c2[nH]ncc2Nc2ccc(Cl)cc2)cc(OC)c1OC | 78.9%
31 | C=CCN1C=CC(=O)[C@H](O[Si](C)(C)C(C)(C)C)[C@@H]1/C=C/c1ccccc1 | -73.1% [100 µM] (active)
32 | Cc1ccc(-c2nc3nc(-c4ccc(Cl)cc4)nc(N4CCCNCC4)c3o2)cc1 | -98.9% (active)
33 | CC1=C2[C@@H](CC1)[C@]1(C)O[C@@](C3CC3)(C[C@H]1OC(=O)CO)[C@H]2OC(=O)/C=C/c1ccccc1 | 9.75% (active)
34 | CCN1CCN(C(=O)[C@]23CC[C@@H](C)[C@H](C)[C@@H]2C2=CC[C@@H]4[C@@]5(C)CCC(=O)C(C)(C)[C@@H]5CC[C@@]4(C)[C@]2(C)CC3)CC1 | 9.64% (active)
